Laboratory results published in PubChem BioAssay (NCI).
About 79,000 compounds went through this panel and 15% of them were active in at least one assay; those are over-represented in the sample as a whole. Cut-off read from the data, not from the text of the source: active = growth inhibition above about 70%; inactive = the rest.

What was measured:
[1] = NCI Yeast Anticancer Drug Screen. Data for the rad50 strain (AID 155);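 note: 0% = growth of vehicle-only cultures of the same strain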; details: S. cerevisiae rad50 strain growth inhibition; at 50.0 µM; hits give high values
Method in brief: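 Inhibition values express reduced yeast growth in compound-treated cultures relative to vehicle-treated controls.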

[2] = NCI Yeast Anticancer Drug Screen. Data for the mec2-1 strain (AID 157); details: S. cerevisiae mec2-1 strain, at 50.0 µM, hits give high values
Method in brief: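 Vehicle-treated cultures served as reference for growth inhibition of compound-exposed mec2-1 yeast.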

[3] = NCI Yeast Anticancer Drug Screen. Data for the sgs1 mgt1 strain (AID 161);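 note: 0% = growth of cultures given vehicle only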; details: S. cerevisiae sgs1 mgt1 strain, at 50.0 µM, hits give high values
Method in brief: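 Read-out: growth inhibition vs vehicle controls. Cells: mutant yeast strain deficient in DNA damage repair.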

[4] = NCI Yeast Anticancer Drug Screen. Data for the cln2 rad14 strain (AID 165);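 note: 0% = growth equal to vehicle treated cultures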; details: S. cerevisiae cln2 rad14 strain, at 50.0 µM, hits give high values
Method in brief: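 Each compound was tested on cln2 rad14 yeast. Inhibition of growth was calculated against vehicle-exposed controls.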

[5] = NCI Yeast Anticancer Drug Screen. Data for the bub3 strain (AID 167); details: S. cerevisiae bub3 mutant strain, at 50.0 µM, hits give high values
Method in brief: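 Steps: expose the mutant yeast strain to compound; grow alongside vehicle-treated cultures; measure growth; express inhibition against the vehicle cultures.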

[6] = NCI Yeast Anticancer Drug Screen. Data for the mlh1 rad18 strain (AID 175); details: S. cerevisiae mlh1 rad18 strain growth inhibition; at 50.0 µM; hits give high values
Method in brief: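 Vehicle-treated cultures served as the reference for growth inhibition in a yeast strain carrying DNA damage repair alterations exposed to each compound.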

Measured: growth inhibition

COc1cc2c3cc1Oc1c(OC)c(OC)cc4c1C(Cc1ccc(O)c(c1)Oc1ccc(cc1)CC3N(C)CC2)N(C)CC4 (stereo not drawn)
inactive: [1] 1.05% | [2] 0.55% | [3] 0.65% | [4] 6.9% | [5] 8.1% | [6] -89.8%

O=[N+]([O-])c1cccc(C(F)(F)F)c1
inactive: [1] -3.9% | [2] -12.1% | [3] -9.1% | [4] -23.9% | [5] 34.3% | [6] -9.85%

CCOC(=O)c1[nH]c(C)c(C(=O)O)c1C
inactive: [1] -4.45% | [2] -26.3% | [3] 0.2% | [4] -24.9% | [5] -23.8% | [6] -11.2%

O=C1OC[C@H]2[C@H](c3ccc(O)c(O)c3)c3cc(O)c(O)cc3C[C@H]12
inactive: [1] 24.9% | [2] -2.45% | [3] 23.9% | [4] 15.8% | [5] 23.7% | [6] 10.9%

O=C(CC(=O)c1ccccc1O)c1ccccc1
inactive: [1] 31.4% | [2] 43.1% | [3] 34.4% | [4] 40.5% | [5] 62.6% | [6] 39.9%

Cc1cc(C(O)(c2ccc(Nc3ccccc3)cc2)c2ccc(Nc3ccc(S(=O)(=O)O)cc3)cc2)ccc1N (stereo not drawn)
inactive: [1] -44.5% | [2] -46% | [3] -9.6% | [4] -16.1% | [5] -36.6% | [6] -34.6%

CC[N+](C)(CC)CCO
inactive: [1] 13.7% | [2] -3.8% | [3] 4.4% | [4] 10.7% | [5] 2.9% | [6] 5.05%

O=C(NC1CCCCC1)OCc1c(COC(=O)NC2CCCCC2)c(-c2ccc(Cl)c(Cl)c2)n2c1CCC2
inactive: [1] 16% | [2] 7.1% | [3] 27.4% | [4] 43.3% | [5] -5.3% | [6] 6.9%

COc1ccc(-c2cc3c(nn2)-c2ccccc2C3=O)cc1
inactive: [1] 1.1% | [2] -16.7% | [3] -13% | [4] -10.4% | [5] -19.1% | [6] 5.45%

C[C@]12CC[C@@H]3c4ccc(OCC(=O)O)cc4CC[C@H]3[C@@H]1CCC2=O
inactive: [1] 16% | [2] 0.35% | [3] -18.7% | [4] -8% | [5] 5.6% | [6] 2.05%

O=C(c1ccc(O)cc1)c1ccc(O)cc1
inactive: [1] 30.4% | [2] -6.6% | [3] 15.2% | [4] -49.1% | [5] -9.15% | [6] 17.2%

CCOC(=O)/C(C#N)=C/c1cccc(C)c1
inactive: [1] -19.4% | [2] 22.8% | [3] -25.2% | [4] 13.3% | [5] 23.2% | [6] -6.55%

Nc1ccc(N=Nc2ccc(S(=O)(=O)O)cc2)c2ccccc12
inactive: [1] -0.3% | [2] 3.15% | [3] -22.4% | [4] -25.9% | [5] 1.75% | [6] 9.05%

NC(=S)NN=C1CCCC1
inactive: [1] 2.2% | [2] -5.8% | [3] 4.75% | [4] -19.6% | [5] -2.45% | [6] 7.75%

CCN(CC)CCNc1ccc(CO)c2sc3ccccc3c(=O)c12
inactive: [1] -16.1% | [2] -28.1% | [3] -10.8% | [4] 2.6% | [5] -24.1% | [6] -14.4%

NCCCN
inactive: [1] 8.9% | [2] -7.05% | [3] -11.1% | [4] -5.9% | [5] 3.6% | [6] 6.55%

O=C(Cc1nc2ccc([N+](=O)[O-])cc2nc1CC(=O)c1ccccc1)c1ccccc1
inactive: [1] -2.4% | [2] 9.35% | [3] -10.5% | [4] 2.75% | [5] 13.2% | [6] -1.1%

Oc1ccc2c(c1)OCC1(O)Cc3cc(O)c(O)cc3C21 (stereo not drawn)
inactive: [1] 3.9% | [2] -2.4% | [3] 10.3% | [4] 3.6% | [5] 9.75% | [6] -3.8%

C[N+](C)(C)C(=O)c1ccccc1
inactive: [1] 21.6% | [2] 21.4% | [3] 22.1% | [4] 11.1% | [5] -1.15% | [6] 46.6%

CC(=O)OCCC(C)CCC=C(C)C (stereo not drawn)
inactive: [1] 14.7% | [2] 19.1% | [3] -19.9% | [4] -18.1% | [5] -16.9% | [6] 2.4%

CCOc1ccccc1/C=N/Nc1nc2ccccc2o1
inactive: [1] 30.6% | [2] 0.4% | [3] -2.8% | [4] -23.8% | [5] 6.85% | [6] 33.6%

Nc1ccccc1C(=O)Nc1ccc(Cl)cc1Cl
inactive: [1] -9.1% | [2] -22.4% | [3] 7.4% | [4] 4.85% | [5] 21.9% | [6] 2.35%

O=c1cc(-c2ccccc2)[nH]c(=S)[nH]1
inactive: [1] -13.4% | [2] -11.9% | [3] 8.65% | [4] -24.8% | [5] 9.1% | [6] -9.55%

Cc1ccc(N)cc1[N+](=O)[O-]
inactive: [1] 11.8% | [2] 2% | [3] 6.2% | [4] 18.2% | [5] 15.4% | [6] 15.8%

CCc1nc(N)nc(N)c1-c1ccc(Cl)cc1
inactive: [1] -9.9% | [2] 2.9% | [3] -4.45% | [4] -42.5% | [5] -14% | [6] -21.2%

Sc1ccc(Nc2c3ccccc3nc3ccccc23)cc1
inactive: [1] 28.4% | [2] 33.6% | [3] 14.9% | [4] 7.3% | [5] 25.6% | [6] 54.6%

COc1ccc(C(O)c2ccccc2)cc1 (stereo not drawn)
inactive: [1] 2.2% | [2] -17.4% | [3] -34.9% | [4] -50.2% | [5] -28.1% | [6] -15.2%

O=C(Nc1cc(-c2ccccc2)[nH]n1)c1ccc(Cl)cc1
inactive: [1] -5.35% | [2] -21.1% | [3] 6.05% | [4] -1% | [5] -7.15% | [6] -3.3%

C#C[C@H]1CCCCCC1O (stereo partly drawn)
inactive: [1] 13.1% | [2] 2% | [3] -1.35% | [4] 14.4% | [5] -6.75% | [6] 21.9%

C/C(=N/NC(N)=O)c1ccco1
inactive: [1] 1.1% | [2] -1.05% | [3] -3.55% | [4] -2% | [5] 1.95% | [6] -3.55%

N#CC1(Nc2ccc3c4c(cccc24)CC3)CCCCC1
inactive: [1] 0.8% | [2] 7.2% | [3] 15.1% | [4] 16% | [5] 26.2% | [6] 12.5%

S=C1NCc2cncnc2N1
inactive: [1] -13.7% | [2] -2.05% | [3] -6.9% | [4] -8.7% | [5] 3.85% | [6] 18.8%

Cc1cccc(CO)c1
inactive: [1] 14.3% | [2] -28.6% | [3] -25.1% | [4] -57% | [5] -18.4% | [6] -22.1%
